Source: PubChem BioAssay (NCI)
About 83,000 compounds went through this panel and 20% of them were active in at least one assay; those are over-represented in the sample as a whole.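 A percent growth of 40 corresponds to 60% growth inhibition; 0 means no net growth; -100 means all cells died. Active threshold: below 10.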 Active and inactive are the calls of the source.

These compounds were tested on HCT-15 colon (assay: NCI-60 one-dose screen, 48 h (100 = growth as untreated, 0 = no growth, -100 = all killed)). Settings: 10 µM unless noted.
`CC(C)(C)OC(=O)NC(CSCc1ccccc1)C(=O)ON1C(=O)CCC1=O` (stereo not drawn) was tested, and the growth was 103% (inactive). In the case of `Nc1cccc(Cl)c1N`, the growth is reported as 96.5% (inactive). With `C/C(=C\c1ccc(OCC(=O)O)c(Cl)c1Cl)[N+](=O)[O-]` the growth was 97.4% (inactive). In the case of `CCOC(=O)C1=C(C)NC(C)=C(C(=O)OCC)C1(C)C`, the growth is reported as 101% (inactive). `N#C/C(=C1C=C/C(=N/O)C(Cl)=C/1)c1ccc(Cl)cc1` was tested, and the growth was 83% (inactive). `CCC(C)/C(=C\C#N)NCCCN/C(=C/C#N)C(C)CC` (stereo not drawn) was tested, and the growth was 97% (inactive). In the case of `Cn1ncc2c(Sc3ccc(Cl)cc3)ncnc21`, the growth is reported as 97% (inactive). `O=C(CSC1CCc2ccccc21)N/N=C/c1ccccc1O` (stereo not drawn) was tested, and the growth was 33.6% (inactive). `CC1(c2ccc(Cl)cc2)OC(=O)CC(=O)O1` was tested, and the growth was 102% (inactive). For `O=C1C(Cl)=C(Nc2ccccn2)C(=O)c2ccccc21`, the growth was 43.5% (inactive). In the case of `CCCCCCCCCCCCCCCCNC(=O)OC(C)C`, the growth is reported as 55.9% (inactive). With `Cc1ccc2nc(Cl)cc(=O)n2c1` the growth was 102% (inactive). For `CC1CCC(C)N(C)C1` (stereo not drawn), the growth was 117% (inactive). For `CCc1cnc(=S)n(-c2ccccc2)c1`, the growth was 103% (inactive). `CC(=O)Nc1nc(N)nc(NC(C)=O)c1N=O` was tested, and the growth was 104% (inactive). With `COc1cc(C2CC(c3ccc4c(c3)OCO4)=NN2C(C)=O)cc(OC)c1OC` (stereo not drawn) the growth was 40.4% (inactive). `O=C(c1ccccc1)C1OC1c1ccc([N+](=O)[O-])cc1` (stereo not drawn) was tested, and the growth was 70.8% (inactive). `COc1ccc2c(c1)C(c1cc(OC)c3c(c1)OCO3)C1=C(COC1=O)N2` (stereo not drawn) was tested, and the growth was 26.2% (inactive). With `CC(=O)Nc1scc[n+]1Cc1ccccc1` the growth was 101% (inactive). With `C=C1CCC2C3(C)COC(c4ccccc4)OC3CCC2(C)C1/C=C/C1=CCOC1=O` (stereo not drawn) the growth was 45.6% (inactive). `CCN(CC)CCOc1ccc(Cl)c(C)c1` was tested, and the growth was 104% (inactive). In the case of `O=C(Oc1ccccc1[N+](=O)[O-])C1CCCN1C(=O)OCc1ccccc1` (stereo not drawn), the growth is reported as 101% (inactive). For `CC(=O)Nc1ccc(S(=O)(=O)n2ccc(-c3ccc4c(c3)CCC(C)(C)O4)n2)cc1`, the growth was 59.3% (inactive). For `CC(C)(C)OC(=O)NCCc1ccc(N=C=S)cc1`, the growth was 55.9% (inactive). For `COc1cc(C2CC(c3ccc4c(c3)OCO4)=NN2C=O)cc(OC)c1OC` (stereo not drawn), the growth was 33.5% (inactive). For `O=C1CCCCC1(c1ccccc1)c1ccccc1`, the growth was 91.3% (inactive). `Nc1nc(=O)c2ccccc2s1` was tested, and the growth was 101% (inactive). For `CN1C=CN(Cc2ccc(-c3ccccn3)nc2)[CH-]1.CN1C=CN(Cc2ccc(-c3ccccn3)nc2)[CH-]1.[Au+3]`, the growth was 68.5% (inactive). For `COC(OC)c1ccccc1`, the growth was 105% (inactive). In the case of `C=C[C@@H]1C[C@H](O)Cc2cc(F)ccc2N1`, the growth is reported as 96.4% (inactive). For `CN(C)c1ncnc2c1ccn2C1OC(CO)C(O)C1O` (stereo not drawn), the growth was 14.3% (inactive). For `NC1=NN(O)C2=CC([N+](=O)[O-])C=CC2=N1` (stereo not drawn), the growth was 101% (inactive). In the case of `O=C([O][Sn]([O]C(=O)c1ccccn1)([c]1ccccc1)[c]1ccccc1)c1ccccn1`, the growth is reported as 81.7% (inactive). For `C=C(C)[C@@H]1C[C@H](O)Cc2cc(F)ccc2N1`, the growth was 100% (inactive). In the case of `CNC(=S)NNC(=O)C1CC1`, the growth is reported as 105% (inactive). With `CCOC(=O)C1CCNC(=O)C1=O` (stereo not drawn) the growth was 111% (inactive). For `COc1ccc(CNCCCN2C(=O)c3ccc4c5c(ccc(c35)C2=O)C(=O)N(CCCNCCCCNCCCN)C4=O)c(OC)c1OC`, the growth was 19.7% (inactive). `Cc1ccc(S(=O)(=O)C2=C3C(=C(c4ccccc4)c4ccccc43)CN(S(=O)(=O)c3ccc(C)cc3)C2)cc1` was tested, and the growth was 39% (inactive). `COc1cc2c(c(OC)c1OC)-c1ccc(N)c(=O)cc1[C@@H](NC(C)=O)CC2` was tested, and the growth was 11.8% (inactive).

Each compound was assayed on SNB-75 CNS in the same assay as above. Settings: 10 µM.
In the case of `CC(C)(C)OC(=O)NC(CSCc1ccccc1)C(=O)ON1C(=O)CCC1=O` (stereo not drawn), the growth is reported as 105% (inactive). In the case of `Nc1cccc(Cl)c1N`, the growth is reported as 76.9% (inactive). With `C/C(=C\c1ccc(OCC(=O)O)c(Cl)c1Cl)[N+](=O)[O-]` the growth was 103% (inactive). For `CCOC(=O)C1=C(C)NC(C)=C(C(=O)OCC)C1(C)C`, the growth was 87.3% (inactive). `N#C/C(=C1C=C/C(=N/O)C(Cl)=C/1)c1ccc(Cl)cc1` was tested, and the growth was 89% (inactive). With `CCC(C)/C(=C\C#N)NCCCN/C(=C/C#N)C(C)CC` (stereo not drawn) the growth was 92.1% (inactive). In the case of `Cn1ncc2c(Sc3ccc(Cl)cc3)ncnc21`, the growth is reported as 86.7% (inactive). For `O=C(CSC1CCc2ccccc21)N/N=C/c1ccccc1O` (stereo not drawn), the growth was 71.7% (inactive). For `CC1(c2ccc(Cl)cc2)OC(=O)CC(=O)O1`, the growth was 99% (inactive). With `O=C1C(Cl)=C(Nc2ccccn2)C(=O)c2ccccc21` the growth was 62.1% (inactive). For `CCCCCCCCCCCCCCCCNC(=O)OC(C)C`, the growth was 64% (inactive). In the case of `Cc1ccc2nc(Cl)cc(=O)n2c1`, the growth is reported as 115% (inactive). For `CC1CCC(C)N(C)C1` (stereo not drawn), the growth was 89.7% (inactive). With `CCc1cnc(=S)n(-c2ccccc2)c1` the growth was 117% (inactive). `CC(=O)Nc1nc(N)nc(NC(C)=O)c1N=O` was tested, and the growth was 109% (inactive). In the case of `COc1cc(C2CC(c3ccc4c(c3)OCO4)=NN2C(C)=O)cc(OC)c1OC` (stereo not drawn), the growth is reported as -12.1% (active). With `O=C(c1ccccc1)C1OC1c1ccc([N+](=O)[O-])cc1` (stereo not drawn) the growth was 70% (inactive). With `COc1ccc2c(c1)C(c1cc(OC)c3c(c1)OCO3)C1=C(COC1=O)N2` (stereo not drawn) the growth was 43.6% (inactive). In the case of `CC(=O)Nc1scc[n+]1Cc1ccccc1`, the growth is reported as 106% (inactive). With `C=C1CCC2C3(C)COC(c4ccccc4)OC3CCC2(C)C1/C=C/C1=CCOC1=O` (stereo not drawn) the growth was 51.7% (inactive). With `CCN(CC)CCOc1ccc(Cl)c(C)c1` the growth was 93.4% (inactive). With `O=C(Oc1ccccc1[N+](=O)[O-])C1CCCN1C(=O)OCc1ccccc1` (stereo not drawn) the growth was 99% (inactive). For `CC(=O)Nc1ccc(S(=O)(=O)n2ccc(-c3ccc4c(c3)CCC(C)(C)O4)n2)cc1`, the growth was 81.4% (inactive). With `CC(C)(C)OC(=O)NCCc1ccc(N=C=S)cc1` the growth was 42.4% (inactive). With `COc1cc(C2CC(c3ccc4c(c3)OCO4)=NN2C=O)cc(OC)c1OC` (stereo not drawn) the growth was -13.5% (active). In the case of `O=C1CCCCC1(c1ccccc1)c1ccccc1`, the growth is reported as 88.8% (inactive). `Nc1nc(=O)c2ccccc2s1` was tested, and the growth was 94.1% (inactive). For `CN1C=CN(Cc2ccc(-c3ccccn3)nc2)[CH-]1.CN1C=CN(Cc2ccc(-c3ccccn3)nc2)[CH-]1.[Au+3]`, the growth was 72.6% (inactive). In the case of `COC(OC)c1ccccc1`, the growth is reported as 91% (inactive). In the case of `C=C[C@@H]1C[C@H](O)Cc2cc(F)ccc2N1`, the growth is reported as 87.9% (inactive). `CN(C)c1ncnc2c1ccn2C1OC(CO)C(O)C1O` (stereo not drawn) was tested, and the growth was 27% (inactive). For `NC1=NN(O)C2=CC([N+](=O)[O-])C=CC2=N1` (stereo not drawn), the growth was 99.5% (inactive). In the case of `O=C([O][Sn]([O]C(=O)c1ccccn1)([c]1ccccc1)[c]1ccccc1)c1ccccn1`, the growth is reported as 49.3% (inactive). For `C=C(C)[C@@H]1C[C@H](O)Cc2cc(F)ccc2N1`, the growth was 87.5% (inactive). `CNC(=S)NNC(=O)C1CC1` was tested, and the growth was 96.5% (inactive). `CCOC(=O)C1CCNC(=O)C1=O` (stereo not drawn) was tested, and the growth was 101% (inactive). For `COc1ccc(CNCCCN2C(=O)c3ccc4c5c(ccc(c35)C2=O)C(=O)N(CCCNCCCCNCCCN)C4=O)c(OC)c1OC`, the growth was -26.8% (active). With `Cc1ccc(S(=O)(=O)C2=C3C(=C(c4ccccc4)c4ccccc43)CN(S(=O)(=O)c3ccc(C)cc3)C2)cc1` the growth was 56.1% (inactive). In the case of `COc1cc2c(c(OC)c1OC)-c1ccc(N)c(=O)cc1[C@@H](NC(C)=O)CC2`, the growth is reported as 33.8% (inactive).
